In PubChem BioAssay AID1159580 (chemical genetic matrix, 2015):
The whole screen tested about 5,500 compounds, of which about 2,000 (36%) were called active. Another 18% or so got no clear call; they are omitted. No stated cut-off is given here; in the data, active means normalized growth mostly below about 0.91 (no sharp cut-off); inconclusive means no clear call, values can overlap the other calls; inactive means mostly above about 0.92. The list shows a part of the results.

Assay: chemical genetic growth profiling, strain panel (AID 1159580);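 further: tested at 20 µM; growth read once vehicle control cultures reached saturation at 30 °C; 1 = growth at the plate median or of vehicle wells; lower values mean less growth of the strain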
Conditions: S. cerevisiae deletion strains, growth OD
[1] = locus YAR019C, strain CDC15, hits give low values
[2] = locus YBL105C, strain PKC1, hits give low values
[3] = locus YBR135W, strain CKS1, hits give low values
[4] = locus YBR136W, strain MEC1, hits give low values
[5] = locus YBR160W, strain CDC28, hits give low values
[6] = locus YDL017W, strain CDC7, hits give low values
[7] = locus YDL028C, strain MPS1, hits give low values
[8] = locus YDL101C, strain DUN1, hits give low values
[9] = locus YDL108W, strain KIN28, hits give low values
[10] = locus YDL132W, strain cdc53, hits give low values
[11] = locus YDL214C, strain PRR2, hits give low values
[12] = locus YDR052C, strain DBF4, hits give low values
[13] = locus YDR054C, strain cdc34, hits give low values
[14] = locus YDR226W, strain ADK1, hits give low values
[15] = locus YDR477W, strain SNF1, hits give low values
[16] = locus YER123W, strain YCK3, hits give low values
[17] = locus YER133W, strain GLC7, hits give low values
[18] = locus YFL009W, strain cdc4, hits give low values
[19] = locus YFL029C, strain CAK1, hits give low values
[20] = locus YFR003C, strain YPI1, hits give low values
[21] = locus YFR019W, strain FAB1, hits give low values
[22] = locus YFR028C, strain CDC14, hits give low values
[23] = locus YGR040W, strain KSS1, hits give low values
[24] = locus YGR052W, strain FMP48, hits give low values
[25] = locus YGR092W, strain DBF2, hits give low values
[26] = locus YHR030C, strain SLT2, hits give low values
[27] = locus YHR079C, strain IRE1, hits give low values
[28] = locus YHR082C, strain KSP1, hits give low values
[29] = locus YHR205W, strain SCH9, hits give low values
[30] = locus YIL147C, strain SLN1, hits give low values
[31] = locus YJL095W, strain BCK1, hits give low values
[32] = locus YJL128C, strain PBS2, hits give low values
[33] = locus YJL157C, strain FAR1, hits give low values
[34] = locus YJR016C, strain ILV3, hits give low values
[35] = locus YJR066W, strain TOR1 (second series), hits give low values
[36] = locus YJR066W, strain TOR1, hits give low values
[37] = locus YKL048C, strain ELM1, hits give low values
[38] = locus YKL067W, strain YNK1, hits give low values
[39] = locus YKL101W, strain HSL1, hits give low values
[40] = locus YKL193C, strain SDS22, hits give low values
[41] = locus YKL203C, strain TOR2, hits give low values
[42] = locus YLR113W, strain HOG1, hits give low values
[43] = locus YLR133W, strain CKI1, hits give low values
[44] = locus YLR403W, strain SFP1, hits give low values
[45] = locus YML070W, strain DAK1, hits give low values
[46] = locus YMR001C, strain CDC5, hits give low values
[47] = locus YMR205C, strain PFK2 (second series), hits give low values
[48] = locus YMR277W, strain FCP1, hits give low values
[49] = locus YNL006W, strain LST8, hits give low values
[50] = locus YNL020C, strain ARK1, hits give low values
[51] = locus YNL161W, strain CBK1, hits give low values
[52] = locus YNL183C, strain NPR1, hits give low values
[53] = locus YNL207W, strain RIO2, hits give low values
[54] = locus YNL222W, strain SSU72, hits give low values
[55] = locus YNL307C, strain MCK1 (second series), hits give low values
[56] = locus YOL078W, strain AVO1, hits give low values
[57] = locus YOL136C, strain PFK27, hits give low values
[58] = locus YOR061W, strain CKA2, hits give low values
[59] = locus YOR119C, strain RIO1, hits give low values
[60] = locus YOR231W, strain MKK1, hits give low values
[61] = locus YOR329C, strain SCD5, hits give low values
[62] = locus YPL031C, strain PHO85, hits give low values
[63] = locus YPL153C, strain RAD53, hits give low values
[64] = locus YPL204W, strain HRR25, hits give low values
[65] = locus YPL209C, strain IPL1, hits give low values
[66] = locus YPL256C, strain CLN2, hits give low values
[67] = locus YPR025C, strain CCL1, hits give low values
[68] = locus YPR106W, strain ISR1, hits give low values
[69] = locus YPR111W, strain DBF20, hits give low values
[70] = strain NNK1, hits give low values
[71] = strain TSCII, hits give low values

Measured: normalized growth

Cc1c(C)c(C)c(CSC(N)=Nc2ccc(F)cc2)c(C)c1C
inactive: [1] 0.996 | [2] 0.997 | [3] 0.994 | [4] 0.997 | [5] 0.997 | [6] 0.999 | [7] 0.995 | [8] 1.01 | [9] 0.992 | [10] 1 | [11] 0.944 | [12] 1 | [13] 0.998 | [14] 0.995 | [15] 0.931 | [16] 0.894 | [17] 0.937 | [18] 1.01 | [19] 0.993 | [20] 1 | [21] 0.946 | [22] 1.01 | [23] 0.932 | [24] 0.959 | [25] 0.975 | [26] 0.946 | [27] 0.953 | [28] 1.02 | [29] 0.967 | [30] 0.992 | [31] 0.925 | [32] 0.942 | [33] 0.936 | [34] 0.998 | [35] 0.93 | [36] 1.05 | [37] 0.966 | [38] 0.955 | [39] 0.943 | [40] 0.999 | [41] 0.999 | [43] 0.969 | [44] 0.953 | [45] 0.921 | [46] 0.993 | [47] 0.953 | [48] 1 | [49] 1 | [50] 0.969 | [51] 1 | [52] 1.03 | [53] 0.998 | [54] 1.01 | [55] 0.969 | [56] 0.998 | [57] 0.945 | [58] 0.972 | [59] 1 | [60] 0.97 | [61] 0.996 | [62] 0.929 | [63] 0.942 | [64] 0.95 | [65] 0.999 | [66] 0.902 | [67] 1 | [68] 0.99 | [69] 0.99 | [70] 0.995 | [71] 0.998
active: [42] 0.823

NC(=Nc1ccc(F)cc1)SCc1c(Cl)cccc1Cl
inactive: [1] 0.992 | [2] 0.99 | [3] 0.985 | [4] 0.984 | [5] 0.986 | [6] 0.99 | [7] 0.983 | [8] 0.996 | [9] 0.985 | [10] 0.986 | [11] 0.954 | [12] 0.992 | [13] 0.991 | [14] 0.985 | [15] 0.96 | [16] 0.923 | [17] 0.954 | [18] 0.987 | [19] 0.994 | [20] 0.99 | [21] 0.96 | [22] 0.989 | [23] 0.947 | [24] 0.981 | [25] 0.978 | [26] 0.985 | [27] 0.962 | [28] 1.05 | [29] 0.962 | [30] 0.99 | [31] 0.954 | [32] 0.938 | [33] 0.961 | [34] 0.991 | [35] 0.99 | [36] 1.09 | [37] 0.967 | [38] 0.962 | [39] 0.945 | [40] 0.989 | [41] 1.03 | [42] 0.882 | [43] 0.975 | [44] 0.975 | [45] 0.944 | [46] 0.991 | [47] 0.961 | [48] 0.989 | [49] 0.982 | [50] 0.971 | [51] 0.988 | [52] 1.06 | [53] 0.994 | [54] 0.988 | [55] 0.987 | [56] 0.986 | [57] 0.958 | [58] 0.975 | [59] 1.02 | [60] 0.985 | [61] 0.99 | [62] 0.952 | [63] 0.964 | [64] 0.989 | [65] 0.994 | [66] 0.962 | [67] 0.98 | [68] 0.981 | [69] 0.982 | [70] 0.992 | [71] 1
